From the supplement of paper PMC10849652
Of roughly 7,900 targets only a part is listed; those with a hit were picked by preference. About 0.6% of all pairs of compound and target were hits.

Compound: CN1C2=C(C3=C1C(=O)N(N=C3)CC4=CC(=CC=C4)N)SC(=C2)S(=O)C
Experiment: log2 fold change, soluble protein after heating vs DMSO (PISA); higher = thermal stabilisation; K562 cells, 10 uM, 30 min; active = over 0.2 and 3.5 SD of the protein, either way, in both replicates (recomputed)
Method in brief: (§1)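 Values are thermal stability changes relative to control samples and are taken from duplicates. They are stated as log2 fold changes. Before quantification by TMTpro 16plex LC-MS/MS with equalised channel sums, K562 cells at 2×10^6 cells/mL were treated with 10 μM compound for 30 min, heated in aliquots for 3 min across 48°C-58°C, pooled, extracted in PBS with 0.5% NP-40 at 4°C, and centrifuged at 21,000xg for 90 min to give the soluble supernatant.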

Chain of UniProt O15182 (O15182 whole entry, looked up): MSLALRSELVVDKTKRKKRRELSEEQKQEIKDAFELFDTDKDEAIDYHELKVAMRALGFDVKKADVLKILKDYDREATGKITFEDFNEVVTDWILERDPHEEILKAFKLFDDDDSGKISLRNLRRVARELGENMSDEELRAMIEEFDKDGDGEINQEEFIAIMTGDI
Chain of UniProt Q5VT25 (Q5VT25 whole entry, looked up): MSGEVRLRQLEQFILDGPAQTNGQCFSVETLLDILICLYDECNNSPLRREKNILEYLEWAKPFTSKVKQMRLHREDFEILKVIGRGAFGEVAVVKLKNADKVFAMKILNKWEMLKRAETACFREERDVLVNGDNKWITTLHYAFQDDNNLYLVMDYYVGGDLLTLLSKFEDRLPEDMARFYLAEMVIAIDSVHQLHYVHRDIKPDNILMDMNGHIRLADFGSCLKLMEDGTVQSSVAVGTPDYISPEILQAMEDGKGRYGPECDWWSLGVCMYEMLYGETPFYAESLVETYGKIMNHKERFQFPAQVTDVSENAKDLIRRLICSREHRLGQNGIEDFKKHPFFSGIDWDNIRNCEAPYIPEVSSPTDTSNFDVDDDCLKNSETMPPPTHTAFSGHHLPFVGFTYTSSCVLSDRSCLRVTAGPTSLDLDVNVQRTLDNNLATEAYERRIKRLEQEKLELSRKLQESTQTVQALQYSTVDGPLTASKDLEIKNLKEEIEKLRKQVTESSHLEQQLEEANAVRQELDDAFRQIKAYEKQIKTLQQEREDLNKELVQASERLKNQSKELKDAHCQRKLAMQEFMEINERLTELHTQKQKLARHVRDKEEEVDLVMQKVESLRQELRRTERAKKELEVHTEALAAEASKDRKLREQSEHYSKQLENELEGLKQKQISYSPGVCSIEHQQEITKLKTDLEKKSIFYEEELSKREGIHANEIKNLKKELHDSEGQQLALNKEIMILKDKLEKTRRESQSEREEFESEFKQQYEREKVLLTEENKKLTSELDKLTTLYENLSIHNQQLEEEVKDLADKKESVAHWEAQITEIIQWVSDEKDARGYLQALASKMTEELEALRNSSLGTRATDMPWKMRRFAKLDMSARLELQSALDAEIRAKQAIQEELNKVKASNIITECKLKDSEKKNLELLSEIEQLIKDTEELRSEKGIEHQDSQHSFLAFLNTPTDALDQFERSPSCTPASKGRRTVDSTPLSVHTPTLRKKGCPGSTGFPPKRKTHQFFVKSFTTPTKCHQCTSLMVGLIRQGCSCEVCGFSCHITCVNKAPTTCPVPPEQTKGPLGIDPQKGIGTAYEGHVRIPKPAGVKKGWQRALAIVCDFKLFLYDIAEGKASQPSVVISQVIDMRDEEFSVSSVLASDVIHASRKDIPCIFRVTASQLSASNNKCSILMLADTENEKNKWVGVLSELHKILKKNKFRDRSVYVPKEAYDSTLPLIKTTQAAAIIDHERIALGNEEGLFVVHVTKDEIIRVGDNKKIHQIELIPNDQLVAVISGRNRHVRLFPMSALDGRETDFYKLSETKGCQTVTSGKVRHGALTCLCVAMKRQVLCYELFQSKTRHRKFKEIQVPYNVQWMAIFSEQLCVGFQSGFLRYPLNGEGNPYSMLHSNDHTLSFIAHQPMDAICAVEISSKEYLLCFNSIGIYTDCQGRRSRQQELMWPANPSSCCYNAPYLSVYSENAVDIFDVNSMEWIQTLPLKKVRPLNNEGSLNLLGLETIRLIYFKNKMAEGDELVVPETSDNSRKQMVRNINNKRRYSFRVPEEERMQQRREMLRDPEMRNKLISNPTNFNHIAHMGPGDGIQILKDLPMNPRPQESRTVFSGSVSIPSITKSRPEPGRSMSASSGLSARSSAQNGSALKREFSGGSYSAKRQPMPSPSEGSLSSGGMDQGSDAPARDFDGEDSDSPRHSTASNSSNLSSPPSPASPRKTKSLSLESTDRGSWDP
Chain of UniProt P00915 (P00915 whole entry, looked up): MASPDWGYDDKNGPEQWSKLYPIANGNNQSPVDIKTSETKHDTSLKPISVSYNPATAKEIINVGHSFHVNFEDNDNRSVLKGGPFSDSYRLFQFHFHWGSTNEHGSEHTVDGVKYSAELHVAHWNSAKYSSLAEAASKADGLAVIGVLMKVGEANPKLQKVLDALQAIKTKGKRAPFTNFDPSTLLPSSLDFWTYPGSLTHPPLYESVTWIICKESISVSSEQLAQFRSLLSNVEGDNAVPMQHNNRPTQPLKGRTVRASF
Chain of UniProt A5YKK6 (A5YKK6 whole entry, looked up): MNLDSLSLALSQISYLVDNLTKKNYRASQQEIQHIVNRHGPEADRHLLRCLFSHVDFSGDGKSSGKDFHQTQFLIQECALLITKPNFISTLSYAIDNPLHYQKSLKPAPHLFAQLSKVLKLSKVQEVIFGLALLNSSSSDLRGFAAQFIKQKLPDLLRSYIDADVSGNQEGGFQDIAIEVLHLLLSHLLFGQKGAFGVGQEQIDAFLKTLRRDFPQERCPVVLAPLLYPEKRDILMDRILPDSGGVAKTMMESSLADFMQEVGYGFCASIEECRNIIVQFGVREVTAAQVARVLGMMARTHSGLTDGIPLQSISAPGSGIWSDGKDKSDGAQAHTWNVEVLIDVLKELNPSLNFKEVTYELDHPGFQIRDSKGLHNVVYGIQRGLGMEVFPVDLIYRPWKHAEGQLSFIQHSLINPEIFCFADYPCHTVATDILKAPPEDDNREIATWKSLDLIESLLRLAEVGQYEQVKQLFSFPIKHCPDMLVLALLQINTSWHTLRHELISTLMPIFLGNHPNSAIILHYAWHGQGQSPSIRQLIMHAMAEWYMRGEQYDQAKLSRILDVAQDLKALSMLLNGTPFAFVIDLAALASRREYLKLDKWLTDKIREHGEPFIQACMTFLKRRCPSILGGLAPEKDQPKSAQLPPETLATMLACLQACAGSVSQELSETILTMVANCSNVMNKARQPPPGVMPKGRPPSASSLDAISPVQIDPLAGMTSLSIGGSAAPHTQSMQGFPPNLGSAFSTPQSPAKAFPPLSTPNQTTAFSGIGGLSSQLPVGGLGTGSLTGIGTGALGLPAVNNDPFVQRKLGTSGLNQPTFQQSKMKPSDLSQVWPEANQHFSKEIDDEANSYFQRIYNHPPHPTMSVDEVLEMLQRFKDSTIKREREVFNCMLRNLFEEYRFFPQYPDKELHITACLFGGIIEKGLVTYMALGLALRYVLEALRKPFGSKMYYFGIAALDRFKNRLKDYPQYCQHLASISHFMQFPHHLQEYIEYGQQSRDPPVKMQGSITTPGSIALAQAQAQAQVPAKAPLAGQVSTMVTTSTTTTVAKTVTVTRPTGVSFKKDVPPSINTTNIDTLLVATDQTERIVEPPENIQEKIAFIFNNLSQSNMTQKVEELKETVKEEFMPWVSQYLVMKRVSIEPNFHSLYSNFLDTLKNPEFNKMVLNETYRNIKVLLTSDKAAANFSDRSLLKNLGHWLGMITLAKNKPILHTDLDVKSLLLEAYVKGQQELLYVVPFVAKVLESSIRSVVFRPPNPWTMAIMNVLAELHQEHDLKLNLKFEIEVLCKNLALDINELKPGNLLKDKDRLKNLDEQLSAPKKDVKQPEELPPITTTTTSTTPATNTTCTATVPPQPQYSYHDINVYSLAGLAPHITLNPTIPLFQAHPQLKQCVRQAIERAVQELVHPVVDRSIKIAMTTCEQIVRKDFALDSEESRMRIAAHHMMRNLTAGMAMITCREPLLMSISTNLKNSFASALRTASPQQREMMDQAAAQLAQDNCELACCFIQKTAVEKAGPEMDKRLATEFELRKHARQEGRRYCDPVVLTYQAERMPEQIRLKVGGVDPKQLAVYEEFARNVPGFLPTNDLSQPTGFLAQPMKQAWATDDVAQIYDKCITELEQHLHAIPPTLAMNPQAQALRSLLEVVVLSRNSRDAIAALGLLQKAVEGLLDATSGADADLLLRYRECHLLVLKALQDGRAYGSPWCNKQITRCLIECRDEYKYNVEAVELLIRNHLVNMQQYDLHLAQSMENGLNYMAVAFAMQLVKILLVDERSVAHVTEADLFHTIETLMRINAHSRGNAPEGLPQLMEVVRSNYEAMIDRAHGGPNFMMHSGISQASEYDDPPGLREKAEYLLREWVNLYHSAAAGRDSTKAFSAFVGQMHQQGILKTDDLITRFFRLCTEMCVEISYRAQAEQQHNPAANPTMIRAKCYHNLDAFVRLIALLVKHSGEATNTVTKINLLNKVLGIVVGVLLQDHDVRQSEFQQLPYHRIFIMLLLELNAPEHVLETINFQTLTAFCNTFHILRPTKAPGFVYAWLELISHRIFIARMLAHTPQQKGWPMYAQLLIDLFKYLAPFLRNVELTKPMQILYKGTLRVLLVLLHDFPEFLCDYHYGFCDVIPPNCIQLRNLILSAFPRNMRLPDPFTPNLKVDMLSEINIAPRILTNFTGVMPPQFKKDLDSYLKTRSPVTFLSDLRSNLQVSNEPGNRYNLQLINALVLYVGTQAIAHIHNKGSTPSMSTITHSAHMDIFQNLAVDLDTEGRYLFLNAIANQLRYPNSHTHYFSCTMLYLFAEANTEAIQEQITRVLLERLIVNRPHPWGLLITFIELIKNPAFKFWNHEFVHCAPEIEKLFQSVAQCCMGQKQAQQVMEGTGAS
Chain of UniProt Q8IUI8 (Q8IUI8 whole entry, looked up): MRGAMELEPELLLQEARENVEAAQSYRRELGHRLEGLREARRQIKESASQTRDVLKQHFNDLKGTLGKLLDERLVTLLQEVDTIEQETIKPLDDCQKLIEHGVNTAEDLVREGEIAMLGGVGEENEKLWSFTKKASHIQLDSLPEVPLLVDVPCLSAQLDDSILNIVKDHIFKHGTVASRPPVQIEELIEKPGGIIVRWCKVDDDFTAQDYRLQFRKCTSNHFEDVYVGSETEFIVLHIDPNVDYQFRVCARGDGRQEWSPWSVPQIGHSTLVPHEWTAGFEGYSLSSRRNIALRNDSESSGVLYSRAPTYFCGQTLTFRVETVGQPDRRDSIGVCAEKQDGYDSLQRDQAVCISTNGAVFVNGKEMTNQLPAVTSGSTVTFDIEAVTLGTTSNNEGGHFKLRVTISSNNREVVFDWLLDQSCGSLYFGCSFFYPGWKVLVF
Chain of UniProt Q9NRR8 (Q9NRR8 whole entry, looked up): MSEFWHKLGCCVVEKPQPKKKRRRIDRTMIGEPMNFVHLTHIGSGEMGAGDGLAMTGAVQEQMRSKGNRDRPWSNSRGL

| Target | log2 fold change |
| --- | --- |
| CLCN7 (UniProt P51798) | 0.009 (inactive) |
| CCZ1 (UniProt P86791) | -0.002 (inactive) |
| CNOT7 (UniProt Q9UIV1) | 0.021 (inactive) |
| CDC42BPA isoform 6 (UniProt Q5VT25) | 0.078 (inactive) |
| CETN3 (UniProt O15182) | -0.013 (inactive) |
| C4orf33 (UniProt Q8N1A6) | 0.009 (inactive) |
| CDK9 isoform 2 (UniProt P50750) | 0.178 (inactive) |
| CHEK1 (UniProt O14757) | -0.029 (inactive) |
| CD53 (UniProt P19397) | -0.051 (inactive) |
| CDK4 (UniProt P11802) | 0.146 (inactive) |
| CNOT1 (UniProt A5YKK6) | 0.011 (inactive) |
| CPSF1 (UniProt Q10570) | 0.116 (inactive) |
| CLUH, A0A494C0R8 | 0.101 (inactive) |
| CEPT1 (UniProt Q9Y6K0) | -0.072 (inactive) |
| CELF2 isoform 3 (UniProt O95319) | -0.04 (inactive) |
| CDC42SE1 (UniProt Q9NRR8) | -0.074 (inactive) |
| CASP3 (UniProt P42574) | -0.097 (inactive) |
| CDK12 (UniProt Q9NYV4) | 0.392 (inactive) |
| COQ9 (UniProt O75208) | -0.057 (inactive) |
| COMMD2 (UniProt Q86X83) | 0 (inactive) |
| CDK6 (UniProt Q00534) | 0.062 (inactive) |
| CA8 (UniProt P35219) | -0.099 (inactive) |
| CA1 (UniProt P00915) | -0.034 (inactive) |
| CLSPN (UniProt Q9HAW4) | 0.04 (inactive) |
| CCNH (UniProt P51946) | -0.069 (inactive) |
| CLPP (UniProt Q16740) | 0 (inactive) |
| CHD4 isoform 2 (UniProt Q14839) | 0.1 (inactive) |
| CAMSAP1 isoform 3 (UniProt Q5T5Y3) | 0.03 (inactive) |
| CRLF3 (UniProt Q8IUI8) | 0.031 (inactive) |
| CAD (UniProt P27708) | -0.028 (inactive) |

Compound: CN1CCC(CNc2ccc3ncc(-c4cccc(OC(F)(F)F)c4)n3n2)CC1
Experiment: as above
Method in brief: as §1

| Target | log2 fold change |
| --- | --- |
| CLCN7 (UniProt P51798) | -1.05 (active) |
| CCZ1 (UniProt P86791) | -0.256 (active) |
| C1D (UniProt Q13901) | 0.096 (inactive) |
| CNOT7 (UniProt Q9UIV1) | -0.082 (inactive) |
| CDC42BPA isoform 6 (UniProt Q5VT25) | -0.359 (inactive) |
| COMMD1 (UniProt Q8N668) | 0.295 (inactive) |
| CETN3 (UniProt O15182) | -0.287 (active) |
| C4orf33 (UniProt Q8N1A6) | -0.027 (inactive) |
| CDK9 isoform 2 (UniProt P50750) | 0.205 (inactive) |
| CDC25B isoform 4 (UniProt P30305) | -0.081 (inactive) |
| CHEK1 (UniProt O14757) | -0.159 (inactive) |
| CD53 (UniProt P19397) | -0.06 (inactive) |
| CNOT1 (UniProt A5YKK6) | -0.082 (inactive) |
| CPSF1 (UniProt Q10570) | 0.165 (inactive) |
| CLUH, A0A494C0R8 | 0.203 (inactive) |
| CEPT1 (UniProt Q9Y6K0) | 0.03 (inactive) |

| Target | log2 fold change |
| --- | --- |
| CELF2 isoform 3 (UniProt O95319) | 0.111 (inactive) |
| CASP3 (UniProt P42574) | 0.019 (inactive) |
| CDK12 (UniProt Q9NYV4) | -0.102 (inactive) |
| COQ9 (UniProt O75208) | -0.135 (inactive) |
| COMMD2 (UniProt Q86X83) | -0.209 (inactive) |
| CDK6 (UniProt Q00534) | -0.1 (inactive) |
| CA8 (UniProt P35219) | -0.127 (inactive) |
| CA1 (UniProt P00915) | 0.134 (inactive) |
| CLSPN (UniProt Q9HAW4) | -0.02 (inactive) |
| CCNH (UniProt P51946) | 0.005 (inactive) |
| CLPP (UniProt Q16740) | 0.081 (inactive) |
| CHD4 isoform 2 (UniProt Q14839) | -0.073 (inactive) |
| CAMSAP1 isoform 3 (UniProt Q5T5Y3) | -0.254 (inactive) |
| CHST11 (UniProt Q9NPF2) | 0.022 (inactive) |
| CRLF3 (UniProt Q8IUI8) | -0.268 (active) |
| CAD (UniProt P27708) | -0.458 (active) |
